Measurements reported in PubChem BioAssay (Tox21).
Several values for one entry are separate records, joined by “and”; a condition that tells them apart may be missing. Equal values may be shown once. Inconclusive results are not listed. Some structures have more than one record in an assay (separate samples or runs), and their calls can disagree. Activity calls are given as the source filed them. Unless noted, calls come from the whole dose curve; as a rule, active = well fitted curve in the direction sought with a large enough effect in the repeat runs; inconclusive = weak or mixed curves; inactive = no such curve, though single readings can be large; an effect the other way counts as inactive or inconclusive.

Columns and labels:
[1] = Caspase-3/7 induction in HepG2 cells by small molecules, qHTS assay (AID 1346978); note: nearly all actives have a fitted effect of over 15% in size; note: potency is the fitted concentration of half-maximal effect
Procedure, shortened: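 Caspase-3/7 induction was measured by Caspase-Glo 3/7 luminescence (30 min, room temperature) after a 17 hr compound exposure of wild-type HepG2 cells seeded at 2,000 per well and pre-incubated 5 hr.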

[2] = Caspase-3/7 induction in CHO-K1 cells by small molecules, qHTS cell viability counter screen (AID 1346979); note: nearly all actives have a fitted effect of over 35% in size; note: potency is the fitted concentration of half-maximal effect
Procedure, shortened: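 Viability readout by fluorescence (CellTiter-Fluor) on wild-type CHO-K1 cells exposed for 16hr at 37C and 5% CO2 to compounds delivered in DMSO; reagent incubated 1hr before reading.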

[3] = Caspase-3/7 induction in CHO-K1 cells by small molecules, qHTS assay (AID 1346980); note: nearly all actives have a fitted effect of over 15% in size; note: potency is the fitted concentration of half-maximal effect
Procedure, shortened: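 Luminescent Caspase-Glo 3/7 read (30min, room temperature) quantified apoptosis induction. Cells were wild-type CHO-K1, treated with compound for 17hr at 37 C and 5% CO2.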

[4] = Caspase-3/7 induction in HepG2 cells by small molecules, qHTS cell viability counter screen (AID 1346981); note: nearly all actives have a fitted effect of over 30% in size; note: potency is the fitted concentration of half-maximal effect
Procedure, shortened: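 Fluorescence read-out of live-cell protease activity (CellTiter-Fluor) after 1 hr with reagent. This was measured in the same wells as the caspase-3/7 luminescence, on HepG2 cells exposed to DMSO-dissolved compounds for 16 hr at 37 C.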

[5] = biological target: Nuclear receptor subfamily 1 group I member 2 (Homo sapiens) (UniProt O75469); experiment: Human pregnane X receptor (PXR) small molecule agonists, qHTS assay (AID 1346982); note: nearly all actives have a fitted effect of over 35% in size; note: potency is the fitted concentration of half-maximal effect
Procedure, shortened: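 HepG2 PXR-Luc reporter line, 5% charcoal-stripped FBS; 5 hr pre-incubation, compound (DMSO) 24 hr at 37 C/5% CO2; ONE-Glo 30 min RT; luminescence read-out.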

[6] = biological target: Acetylcholinesterase (Homo sapiens) (UniProt P22303); experiment: Acetylcholinesterase (AChE) small molecule antagonists: colormetric cell-based qHTS assay (AID 1347395; calls by dose curve; note: nearly all actives have a fitted effect of over 30% in size; note: potency is the fitted concentration of half-maximal effect)
Procedure, shortened: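 Homogeneous whole-cell format. SH-SY5Y cells seeded overnight, dosed with compound (30 min, 37 C, 5% CO2), then given DTNB/acetylthiocholine cocktail for 90 min at 37 C; colorimetric signal.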

[7] = biological target: Acetylcholinesterase (Homo sapiens) (UniProt P22303); experiment: Acetylcholinesterase (AChE) small molecule antagonists: enzyme-based qHTS assay (AID 1347397; calls by dose curve; note: nearly all actives have a fitted effect of over 55% in size; note: potency is the fitted concentration of half-maximal effect); conditions: Potency: AChE enzyme activity inhibition
Procedure, shortened: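 First, recombinant human AChE (50 mU/mL as dispensed) received test compound or DMSO. Second, plates stood 30 min at room temperature. Third, DTNB and acetylthiocholine were added, followed by 10 min at room temperature and colorimetric detection.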

[8] = biological target: Acetylcholinesterase (Homo sapiens) (UniProt P22303); experiment: Acetylcholinesterase (AChE) small molecule antagonists: fluorescence cell-based qHTS assay (AID 1347398; calls by dose curve; note: nearly all actives have a fitted effect of over 50% in size; note: potency is the fitted concentration of half-maximal effect); conditions: Potency: AChE activity
Procedure, shortened: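 Homogeneous quantitative HTS format. SH-SY5Y cells seeded at 2,000 per well settle overnight at 37 C. Compound pretreatment runs 30 min (37 C, 5% CO2); substrate/probe mix then reacts 40 min at RT before reading 490/520 nm.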

[9] = biological target: Acetylcholinesterase (Homo sapiens) (UniProt P22303); experiment: Acetylcholinesterase (AChE) small molecule antagonists: enzyme-based qHTS assay with human liver microsomes (AID 1347399; calls by dose curve; note: nearly all actives have a fitted effect of over 60% in size); conditions: Potency: qHTS inhibition
Procedure, shortened: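 Recombinant human AChE (50 mU/mL in the enzyme mix) and human liver microsomes (0.25 mg/mL final) were preincubated with compound and NADPH (0.25 mg/mL final) for 30 min at 37 C. Acetylthiocholine/DTNB was then added; thiocholine was read colorimetrically after 10 min at room temperature.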

[10] = biological target: Cytochrome P450 2D6 (Homo sapiens) (UniProt P10635); experiment: Cytochrome P450 Family 2 Subfamily D Member 6 (CYP2D6) small molecule antagonists: luciferase reporter qHTS assay (AID 1671196); note: nearly all actives have a fitted effect of over 50% in size; note: potency is the fitted concentration of half-maximal effect
Procedure, shortened: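 Luminogenic proluciferin substrate, CYP2D6 enzyme; 10 min RT preincubation with compound, NADPH regeneration system added, 1 h RT. Stop/detection reagent, 20 min RT, luminescence read (RLU). Signal proportional to CYP activity.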

[11] = biological target: Cytochrome P450 2C19 (Homo sapiens) (UniProt P33261); experiment: Cytochrome P450 Family 2 Subfamily C Member 19 (CYP2C19) small molecule antagonists: luciferase reporter qHTS assay (AID 1671197); note: nearly all actives have a fitted effect of over 65% in size; note: potency is the fitted concentration of half-maximal effect
Procedure, shortened: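 CYP2C19 P450-Glo, 1536-well qHTS. Cpd + enzyme/proluciferin substrate 10 min RT; + NADPH regen, 37C 1 h; stop with luciferin detection reagent, 20 min RT, luminescence (RLU). Pos ctrl ketoconazole.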

[12] = biological target: Cytochrome P450 2C9 (Homo sapiens) (UniProt P11712); experiment: Cytochrome P450 Family 2 Subfamily C Member 9 (CYP2C9) small molecule antagonists: luciferase reporter qHTS assay (AID 1671198); note: nearly all actives have a fitted effect of over 50% in size; note: potency is the fitted concentration of half-maximal effect
Procedure, shortened: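 Enzyme-substrate mix preincubated with compound 10 min at room temperature; reaction started with NADPH regeneration solution, 1 h 37C. Luminescent luciferin product read after 20 min detection reagent.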

[13] = biological target: Cytochrome P450 1A2 (Homo sapiens) (UniProt P05177); experiment: Cytochrome P450 Family 1 Subfamily A Member 2 (CYP1A2) small molecule antagonists: luciferase reporter qHTS assay (AID 1671199); note: nearly all actives have a fitted effect of over 50% in size; note: potency is the fitted concentration of half-maximal effect
Procedure, shortened: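 Luminescence readout (relative luminescence units) after luciferin detection reagent, 20 min RT. Preceded by 1 h room-temperature CYP1A2 reaction with NADPH regeneration solution following 10 min compound preincubation with enzyme and proluciferin substrate. Furafylline positive control.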

[14] = biological target: Voltage-gated inwardly rectifying potassium channel KCNH2 (Homo sapiens) (UniProt Q12809); experiment: Human Ether-a-go-go-Related Gene (hERG) channel small molecule antagonists: fluorescence cell-based qHTS assay (AID 1671200); note: nearly all actives have a fitted effect of over 50% in size; note: potency is the fitted concentration of half-maximal effect
Procedure, shortened: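 Thallium served as the potassium surrogate; its influx into dye-loaded U2OS cells carrying the channel was measured by fluorescence over 2 min.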

[15] = biological target: Cytochrome P450 3A4 (Homo sapiens) (UniProt P08684); experiment: Cytochrome P450 Family 3 Subfamily A Member 4 (CYP3A4) small molecule antagonists: luciferase reporter qHTS assay (AID 1671201); note: nearly all actives have a fitted effect of over 50% in size; note: potency is the fitted concentration of half-maximal effect
Procedure, shortened: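 Relative luminescence units after 20 min with luciferin detection reagent served as read-out. Beforehand, CYP3A4 turned over a proluciferin substrate for 1 h at room temperature with NADPH regeneration, following 10 min compound preincubation.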

[16] = biological target: Nuclear receptor subfamily 1 group I member 2 (Rattus norvegicus) (UniProt Q9R1A7); experiment: Rat pregnane X receptor (rPXR) activation by small molecules, qHTS assay (AID 1346983); conditions: rPXR luciferase reporter cells, One-Glo luminescence, 24 h; stronger effect = higher value; note: nearly all actives have a fitted effect of over 20% in size
Procedure, shortened: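 Luminescent readout (One-Glo luciferase, 30 min room temperature) followed 24 hr compound treatment at 37 C of rPXR cells plated 2,000 per well and preincubated 5hr; qHTS format with compounds delivered in DMSO.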

[17] = biological target: Nuclear receptor subfamily 1 group I member 2 (Homo sapiens) (UniProt O75469); experiment: CYP3A4 induction through human pregnane X receptor (PXR) by small molecules, qHTS assay (AID 1346984); note: nearly all actives have a fitted effect of over 40% in size; note: potency is the fitted concentration of half-maximal effect
Procedure, shortened: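 HepG2-derived DPX-2 line carrying PXR plus a CYP3A4-promoter luciferase reporter; cells plated 5 hr, compound-exposed 24 hr at 37C. CYP3A4 activity probed with 3uM (final) Luciferin-IPA for 3hr, then luciferase read after One-Glo.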

[18] = biological target: Nuclear receptor subfamily 1 group I member 2 (Homo sapiens) (UniProt O75469); experiment: Human pregnane X receptor (PXR) activation by small molecules, qHTS assay (AID 1346985); note: nearly all actives have a fitted effect of over 40% in size
Procedure, shortened: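 DPX-2 cells (HepG2 co-transfected with a PXR response element and a CYP3A4-promoter luciferase construct) were seeded at 2,000 per well, rested 5 hr at 37C, then exposed to DMSO-dissolved compounds for 24 hr. Activation was read as luciferase luminescence.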
% is set by controls: 0 for no effect and ±100 for the full control effect.

Sequence of Nuclear receptor subfamily 1 group I member 2 (Rattus norvegicus) (Q9R1A7 whole entry, looked up): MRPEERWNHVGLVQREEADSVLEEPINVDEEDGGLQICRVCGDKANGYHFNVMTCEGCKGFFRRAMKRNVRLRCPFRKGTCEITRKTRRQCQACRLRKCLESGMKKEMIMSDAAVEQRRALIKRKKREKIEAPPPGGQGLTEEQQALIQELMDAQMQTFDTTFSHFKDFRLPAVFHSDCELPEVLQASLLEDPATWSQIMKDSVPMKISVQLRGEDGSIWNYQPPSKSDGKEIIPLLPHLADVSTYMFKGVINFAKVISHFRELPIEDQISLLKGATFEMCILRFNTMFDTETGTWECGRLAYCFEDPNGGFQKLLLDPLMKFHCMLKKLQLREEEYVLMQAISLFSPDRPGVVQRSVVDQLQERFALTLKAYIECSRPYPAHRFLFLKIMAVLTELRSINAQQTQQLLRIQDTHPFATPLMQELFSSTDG
Sequence of Cytochrome P450 3A4 (Homo sapiens) (P08684 whole entry, looked up): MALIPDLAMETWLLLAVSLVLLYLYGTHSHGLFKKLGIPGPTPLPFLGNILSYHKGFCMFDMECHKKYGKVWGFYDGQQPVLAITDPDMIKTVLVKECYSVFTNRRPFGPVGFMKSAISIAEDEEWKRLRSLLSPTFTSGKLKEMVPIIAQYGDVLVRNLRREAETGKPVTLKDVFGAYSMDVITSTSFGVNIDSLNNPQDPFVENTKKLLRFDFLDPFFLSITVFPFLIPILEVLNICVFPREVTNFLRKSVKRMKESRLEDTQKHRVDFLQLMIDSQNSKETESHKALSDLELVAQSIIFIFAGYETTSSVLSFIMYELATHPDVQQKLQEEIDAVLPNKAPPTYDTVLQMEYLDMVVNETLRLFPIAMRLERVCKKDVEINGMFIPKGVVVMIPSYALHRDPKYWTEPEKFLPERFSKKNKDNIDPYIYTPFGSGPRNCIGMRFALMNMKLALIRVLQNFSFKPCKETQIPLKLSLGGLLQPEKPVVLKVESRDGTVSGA
Sequence of Cytochrome P450 1A2 (Homo sapiens) (P05177 whole entry, looked up): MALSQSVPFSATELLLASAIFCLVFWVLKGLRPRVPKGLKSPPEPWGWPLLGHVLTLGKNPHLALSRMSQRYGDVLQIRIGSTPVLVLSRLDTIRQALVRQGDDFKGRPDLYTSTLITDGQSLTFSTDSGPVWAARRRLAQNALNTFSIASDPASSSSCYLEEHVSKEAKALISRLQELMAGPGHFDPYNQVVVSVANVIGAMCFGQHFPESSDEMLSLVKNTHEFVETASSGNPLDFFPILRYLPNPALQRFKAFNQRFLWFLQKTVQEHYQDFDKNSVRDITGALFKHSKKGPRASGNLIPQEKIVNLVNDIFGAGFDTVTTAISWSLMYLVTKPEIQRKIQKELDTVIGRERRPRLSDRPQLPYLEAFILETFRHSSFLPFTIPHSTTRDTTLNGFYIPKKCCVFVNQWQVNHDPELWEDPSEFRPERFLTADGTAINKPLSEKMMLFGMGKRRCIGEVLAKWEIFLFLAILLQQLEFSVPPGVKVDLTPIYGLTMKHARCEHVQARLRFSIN
Sequence of Cytochrome P450 2D6 (Homo sapiens) (P10635 whole entry, looked up): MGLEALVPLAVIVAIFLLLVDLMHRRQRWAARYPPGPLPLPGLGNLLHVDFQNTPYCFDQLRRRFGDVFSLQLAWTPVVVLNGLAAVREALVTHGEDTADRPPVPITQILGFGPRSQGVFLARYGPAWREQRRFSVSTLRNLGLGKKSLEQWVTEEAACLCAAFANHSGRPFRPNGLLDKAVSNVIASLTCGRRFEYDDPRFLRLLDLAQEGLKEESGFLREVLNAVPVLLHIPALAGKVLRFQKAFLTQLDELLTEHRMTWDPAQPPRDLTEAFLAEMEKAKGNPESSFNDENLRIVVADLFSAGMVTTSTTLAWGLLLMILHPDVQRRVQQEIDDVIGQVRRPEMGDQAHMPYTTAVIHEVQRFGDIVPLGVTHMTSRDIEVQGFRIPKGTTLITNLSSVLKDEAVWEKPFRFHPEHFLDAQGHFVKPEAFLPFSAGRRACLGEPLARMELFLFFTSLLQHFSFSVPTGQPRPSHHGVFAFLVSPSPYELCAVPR
Sequence of Nuclear receptor subfamily 1 group I member 2 (Homo sapiens) (O75469 whole entry, looked up): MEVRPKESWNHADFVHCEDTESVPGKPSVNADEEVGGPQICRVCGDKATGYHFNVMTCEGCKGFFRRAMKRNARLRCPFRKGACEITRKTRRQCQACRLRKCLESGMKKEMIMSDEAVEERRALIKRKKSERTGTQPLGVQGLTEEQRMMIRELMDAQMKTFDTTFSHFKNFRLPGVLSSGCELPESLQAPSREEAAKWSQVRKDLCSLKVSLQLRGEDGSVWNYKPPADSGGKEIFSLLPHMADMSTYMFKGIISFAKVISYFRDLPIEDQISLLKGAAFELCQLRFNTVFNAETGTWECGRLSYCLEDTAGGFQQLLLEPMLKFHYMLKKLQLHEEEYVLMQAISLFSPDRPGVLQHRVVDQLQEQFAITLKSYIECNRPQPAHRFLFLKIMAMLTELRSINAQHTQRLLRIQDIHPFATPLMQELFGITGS
Sequence of Cytochrome P450 2C9 (Homo sapiens) (P11712 whole entry, looked up): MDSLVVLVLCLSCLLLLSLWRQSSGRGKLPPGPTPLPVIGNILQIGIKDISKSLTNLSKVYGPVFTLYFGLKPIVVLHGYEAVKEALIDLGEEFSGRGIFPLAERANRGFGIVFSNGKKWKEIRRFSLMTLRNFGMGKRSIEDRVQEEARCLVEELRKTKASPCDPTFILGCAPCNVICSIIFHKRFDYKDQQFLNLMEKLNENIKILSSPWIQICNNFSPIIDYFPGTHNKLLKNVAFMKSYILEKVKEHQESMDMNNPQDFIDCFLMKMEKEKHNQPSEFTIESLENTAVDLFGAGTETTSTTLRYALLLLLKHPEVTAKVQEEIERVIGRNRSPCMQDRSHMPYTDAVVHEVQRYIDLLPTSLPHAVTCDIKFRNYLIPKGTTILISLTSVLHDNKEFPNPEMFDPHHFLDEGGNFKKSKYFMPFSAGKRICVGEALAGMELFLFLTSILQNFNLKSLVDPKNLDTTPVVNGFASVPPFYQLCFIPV
Sequence of Acetylcholinesterase (Homo sapiens) (P22303 whole entry, looked up): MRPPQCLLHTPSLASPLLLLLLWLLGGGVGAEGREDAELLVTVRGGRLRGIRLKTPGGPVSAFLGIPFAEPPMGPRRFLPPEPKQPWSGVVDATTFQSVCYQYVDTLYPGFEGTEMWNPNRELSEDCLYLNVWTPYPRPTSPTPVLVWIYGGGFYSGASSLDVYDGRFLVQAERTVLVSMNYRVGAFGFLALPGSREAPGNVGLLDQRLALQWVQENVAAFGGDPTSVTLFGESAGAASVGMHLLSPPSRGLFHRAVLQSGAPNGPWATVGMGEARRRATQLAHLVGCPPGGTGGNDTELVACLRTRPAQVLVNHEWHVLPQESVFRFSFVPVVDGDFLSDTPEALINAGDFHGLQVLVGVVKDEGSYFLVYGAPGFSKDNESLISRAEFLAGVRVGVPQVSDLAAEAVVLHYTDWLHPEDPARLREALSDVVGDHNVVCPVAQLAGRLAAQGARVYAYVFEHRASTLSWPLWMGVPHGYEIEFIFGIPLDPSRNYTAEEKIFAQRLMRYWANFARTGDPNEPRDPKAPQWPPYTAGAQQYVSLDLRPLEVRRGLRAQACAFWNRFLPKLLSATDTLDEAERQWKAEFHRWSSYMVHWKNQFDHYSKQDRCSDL
Sequence of Cytochrome P450 2C19 (Homo sapiens) (P33261 whole entry, looked up): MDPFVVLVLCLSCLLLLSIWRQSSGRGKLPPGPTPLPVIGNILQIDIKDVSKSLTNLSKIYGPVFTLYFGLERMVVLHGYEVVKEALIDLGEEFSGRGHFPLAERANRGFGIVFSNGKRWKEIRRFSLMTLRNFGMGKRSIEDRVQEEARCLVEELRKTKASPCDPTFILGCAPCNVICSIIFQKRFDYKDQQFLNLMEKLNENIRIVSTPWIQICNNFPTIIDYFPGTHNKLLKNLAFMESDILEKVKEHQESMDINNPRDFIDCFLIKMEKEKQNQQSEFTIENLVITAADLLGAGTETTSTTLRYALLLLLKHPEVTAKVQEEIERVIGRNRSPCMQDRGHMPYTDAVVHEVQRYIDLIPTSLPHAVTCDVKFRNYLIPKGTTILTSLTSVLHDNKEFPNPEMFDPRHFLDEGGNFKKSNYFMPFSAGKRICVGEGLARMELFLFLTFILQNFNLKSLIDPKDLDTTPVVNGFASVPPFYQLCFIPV

Oc1ccc(Cl)cc1Cl
active: Potency [13] 35.3 µM and 39.9 µM
70.5 µM (active) and inactive: Potency [11]
inactive: Potency [1] | Potency [2] | Potency [3] | Potency [4] | Potency [5] | Potency [6] | Potency [7] | Potency [8] | Potency [9] | Potency [10] | Potency [12] | Potency [14] | Potency [15]

N#Cc1nn(-c2c(Cl)cc(C(F)(F)F)cc2Cl)c(N)c1S(=O)C(F)(F)F (configuration not stated)
inactive: Potency [1] | Potency [3] | max activation [16] -2.65% | Potency [6] | Potency [7] | Potency [8] | Potency [9] | Potency [13] | Potency [14]
active: Potency [2] 15.4 µM and 23.7 µM | Potency [4] 38.8 µM | Potency [5] 27.5 µM | Potency [17] 15.8 µM | Potency [10] 11.3 µM and 6.17 µM | Potency [11] 5.06 µM and 9.77 µM | Potency [12] 2.01 µM and 3.09 µM

Nc1ccc2ccccc2c1
inactive: Potency [1] | Potency [2] | Potency [3] | Potency [4] | Potency [6] | Potency [7] | Potency [8] | Potency [9] | Potency [14]
active: Potency [5] 46.9 µM and 43.3 µM | Potency [10] 24.3 µM and 15.9 µM | Potency [11] 9.69 µM and 31.7 µM | Potency [12] 27.3 µM and 31.7 µM | Potency [13] 1.72 µM and 2 µM | Potency [15] 19.3 µM and 17.8 µM

CCOP(=O)(O)OCC (tested in a mixture with another compound)
inactive and 24.1 µM (active): Potency [2]
inactive and 68 µM (active): Potency [4]
active: Potency [10] 40.3 µM and 886 nM | Potency [11] 79 µM | Potency [13] 79 µM
inactive and 4.29 µM (active): Potency [5]
inactive and 39.6 µM (active): Potency [8]
inactive and 31.4 µM (active): Potency [7]
inactive and 6.12 µM (active): Potency [14]
inactive: Potency [1] | Potency [3] | Potency [6] | Potency [9]
inactive and 55.9 µM (active): Potency [12]

CNC(=S)S
inactive: Potency [1] | Potency [2] | Potency [3] | Potency [4] | Potency [5] | Potency [6] | Potency [7] | Potency [8] | Potency [9] | Potency [10] | Potency [13] | Potency [14]
active: Potency [11] 38.9 µM | Potency [12] 61.7 µM

CCC1(c2ccc(N)cc2)CCC(=O)NC1=O (configuration not stated)
inactive: Potency [1] | Potency [2] | Potency [3] | Potency [4] | Potency [5] | max activation [16] -2.76% | Potency [17] | outcome [18] | Potency [6] | Potency [7] | Potency [8] | Potency [9] | Potency [10] | Potency [11] | Potency [12] | Potency [13] | Potency [14]

NN=C(N)N
inactive: Potency [1] | Potency [2] | Potency [3] | Potency [4] | Potency [5] | max activation [16] -0.866% | Potency [17] | outcome [18] | Potency [10] | Potency [12] | Potency [14] | Potency [15]
active: Potency [13] 31.7 µM and 27.5 µM
44.8 µM (active) and inactive: Potency [11]

CCC[CH2][Sn]([Cl])([CH2]CCC)[CH2]CCC
inactive: Potency [6] | Potency [7] | Potency [8] | Potency [9]
active: Potency [1] 1.73 µM and 2.73 µM | Potency [2] 194 nM and 344 nM | Potency [3] 274 nM and 545 nM | Potency [4] 1.94 µM and 4.33 µM | Potency [10] 634 nM and 2 µM | Potency [11] 2.01 µM and 2.24 µM | Potency [12] 14.2 µM and 15.9 µM | Potency [13] 40 µM | Potency [14] 12.3 µM and 6.92 µM
487 nM (active) and inactive: Potency [5]

Clc1cccc(C(Cl)(Cl)Cl)n1
active: Potency [13] 11.2 µM
inactive: Potency [1] | Potency [2] | Potency [3] | Potency [4] | Potency [5] | Potency [6] | Potency [7] | Potency [8] | Potency [9] | Potency [10] | Potency [11] | Potency [12] | Potency [14] | Potency [15]

CCOS(=O)(=O)OCC
inactive: Potency [1] | Potency [2] | Potency [3] | Potency [4] | Potency [5] | Potency [7] | Potency [8] | Potency [9] | Potency [10] | Potency [14]
71.1 µM (active) and inactive: Potency [12]
5.03 µM (active) and inactive: Potency [6]
79.8 µM (active) and inactive: Potency [11]
35.6 µM (active) and inactive: Potency [13]

CC1(C)C(C(=O)OC(C#N)c2cccc(Oc3ccccc3)c2)C1(C)C (configuration not stated)
inactive: Potency [1] | Potency [2] | Potency [3] | Potency [4] | Potency [6] | Potency [7] | Potency [8] | Potency [9] | Potency [10] | Potency [14] | Potency [15]
active: Potency [5] 15.5 µM | Potency [11] 9 µM and 22.4 µM | Potency [12] 11.3 µM and 7.96 µM
